Laboratory results as given in PubChem BioAssay (NCATS).
Records with an inconclusive call do not appear. Active and inactive are the calls of the source. Calls come from the whole dose curve; as a rule, active = well fitted curve in the direction sought with a large enough effect; inconclusive = small, poorly fitted or top-dose-only effect, or another doubt; inactive = no such curve, though single readings can be large; an effect the other way counts as inactive or inconclusive.

What was measured:
HACAT = experiment: qHTS assay to identify novel small-molecules to repurpose for Merkel cell carcinoma treatment (AID 1296009); settings: MCC and control cell lines, CellTiter-Glo viability, 72 h; at 44.8 µM (top of the series) unless noted; note: nearly all actives have a fitted effect of over 60% in size
Procedure, shortened: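 72 hr, 37 degree celsius; NPC 8-pt / MIPE 11-pt dose response; compound pinned in DMSO; CellTiter-Glo, 10 min RT, luminescence; normalized to no-cell and DMSO controls.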

C33A = experiment: Primary qHTS to identify gynecologic anti-cancer compounds using libraries of approved drugs and bioactive compounds (AID 1345084); settings: Gynecologic cancer cell panel viability, ATPlite luminescence, 48 h; series mostly up to 57.5 µM; note: % is set by controls: 0 for no effect and ±100 for the full control effect; nearly all actives have a fitted effect of over 55% in size
Procedure, shortened: (§1)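 Luminescence from the ATPlite ATP-monitoring reagent indicates viable cell number; lower signal means cytotoxicity. Cells received compound 16 h after seeding and were exposed for 48 h across five concentrations.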

CAOV3 = experiment: as above; settings: Gynecologic cancer cell panel viability, ATPlite luminescence, 48 h; series mostly up to 57.5 µM
Procedure, shortened: as §1

CASKI = experiment: as above; settings: Gynecologic cancer cell panel viability, ATPlite luminescence, 48 h; series mostly up to 57.5 µM
Procedure, shortened: as §1

Es-2 = experiment: as above; settings: Gynecologic cancer cell panel viability, ATPlite luminescence, 48 h; series mostly up to 57.5 µM
Procedure, shortened: as §1

HeLa = experiment: as above; settings: Gynecologic cancer cell panel viability, ATPlite luminescence, 48 h; series mostly up to 57.5 µM
Procedure, shortened: as §1

Hek293T = experiment: as above; settings: Gynecologic cancer cell panel viability, ATPlite luminescence, 48 h, control line for the selectivity index; series mostly up to 57.5 µM
Procedure, shortened: as §1

JEG-3 = experiment: as above; settings: Gynecologic cancer cell panel viability, ATPlite luminescence, 48 h; series mostly up to 57.5 µM
Procedure, shortened: as §1

OV90 = experiment: as above; settings: Gynecologic cancer cell panel viability, ATPlite luminescence, 48 h; series mostly up to 57.5 µM
Procedure, shortened: as §1

PA-1 = experiment: as above; settings: Gynecologic cancer cell panel viability, ATPlite luminescence, 48 h; series mostly up to 57.5 µM
Procedure, shortened: as §1

SKOV3 = experiment: as above; settings: Gynecologic cancer cell panel viability, ATPlite luminescence, 48 h; series mostly up to 57.5 µM
Procedure, shortened: as §1

Tov-21-G = experiment: as above; settings: Gynecologic cancer cell panel viability, ATPlite luminescence, 48 h; series mostly up to 57.5 µM
Procedure, shortened: as §1

Tov112D = experiment: as above; settings: Gynecologic cancer cell panel viability, ATPlite luminescence, 48 h; series mostly up to 57.5 µM
Procedure, shortened: as §1

Cc1c(F)cc(C(=O)NC2CC2)cc1-c1ccc(C(=O)NCC(C)(C)C)cn1
inactive: outcome (HACAT) | Potency (C33A) | Potency (CAOV3) | outcome (CASKI) | Potency (Es-2) | Potency (HeLa) | Potency (Hek293T) | Potency (JEG-3) | Potency (OV90) | Potency (PA-1) | Potency (SKOV3) | Potency (Tov-21-G) | Potency (Tov112D)

O=C(/C=C/c1ccc(O)cc1)OCC1OC(O)C(OC2OC(CO)C(O)C(O)C2O)C(O)C1O (centres undefined)
inactive: outcome (HACAT) inactive [at 17.4 µM] | Potency (C33A) | Potency (CAOV3) | outcome (CASKI) | Potency (Es-2) | Potency (HeLa) | Potency (Hek293T) | Potency (JEG-3) | Potency (OV90) | Potency (PA-1) | Potency (SKOV3) | Potency (Tov-21-G) | Potency (Tov112D)

COC(=O)C(CC1(O)c2ccccc2N2C(=O)C(C)(C)N(O)C21)n1cnc2ccccc2c1=O (centres undefined)
inactive: outcome (HACAT) inactive [at 17.4 µM] | Potency (C33A) | Potency (CAOV3) | outcome (CASKI) | Potency (Es-2) | Potency (HeLa) | Potency (Hek293T) | Potency (JEG-3) | Potency (OV90) | Potency (PA-1) | Potency (SKOV3) | Potency (Tov-21-G) | Potency (Tov112D)

C=CCC/C=C/C#CCCCCCCCC[C@H]1C(=O)O[C@H](C)[C@@H]1O
inactive: outcome (HACAT) | Potency (C33A) | Potency (CAOV3) | outcome (CASKI) | Potency (Es-2) | Potency (HeLa) | Potency (Hek293T) | Potency (JEG-3) | Potency (OV90) | Potency (PA-1) | Potency (SKOV3) | Potency (Tov-21-G) | Potency (Tov112D)

CC1=C(C(=O)OC2OC(COC3OC(CO)C(O)C(O)C3O)C(O)C(O)C2O)C(C)(C)CCC1 (centres undefined)
inactive: outcome (HACAT) inactive [at 17.4 µM] | Potency (C33A) | Potency (CAOV3) | outcome (CASKI) | Potency (Es-2) | Potency (HeLa) | Potency (Hek293T) | Potency (JEG-3) | Potency (OV90) | Potency (PA-1) | Potency (SKOV3) | Potency (Tov-21-G) | Potency (Tov112D)

C/C=C1/[C@H](O[C@@H]2O[C@H](CO)[C@@H](O)[C@H](O)[C@H]2O)OC=C(C(=O)OC)[C@H]1CC(=O)OCCc1ccc(OC(=O)C[C@@H]2C(C(=O)OC)=CO[C@@H](O[C@@H]3O[C@H](CO)[C@@H](O)[C@H](O)[C@H]3O)/C2=C/C)cc1
inactive: outcome (HACAT) inactive [at 9.27 µM] | activity change, negative = cytotoxicity (C33A) 3.14% [at 11.6 µM] | activity change, negative = cytotoxicity (CAOV3) 14% [at 11.6 µM] | activity change, negative = cytotoxicity (CASKI) 4.82% [at 11.6 µM] | activity change, negative = cytotoxicity (Es-2) 6.86% [at 11.6 µM] | activity change, negative = cytotoxicity (HeLa) 18.2% [at 11.6 µM] | activity change, negative = cytotoxicity (Hek293T) 5.22% [at 11.6 µM] | activity change, negative = cytotoxicity (JEG-3) 15.1% [at 11.6 µM] | activity change, negative = cytotoxicity (OV90) 7.47% [at 11.6 µM] | activity change, negative = cytotoxicity (PA-1) 1.32% [at 11.6 µM] | activity change, negative = cytotoxicity (SKOV3) 0% [at 11.6 µM] | activity change, negative = cytotoxicity (Tov-21-G) 4.28% [at 11.6 µM] | activity change, negative = cytotoxicity (Tov112D) 11.9% [at 11.6 µM]

C[C@@H](c1ccccc1)N(C(N)=NC#N)c1cccc2ncccc12
inactive: outcome (HACAT) | Potency (C33A) | Potency (CAOV3) | outcome (CASKI) | Potency (Es-2) | Potency (HeLa) | Potency (Hek293T) | Potency (JEG-3) | Potency (OV90) | Potency (PA-1) | Potency (SKOV3) | Potency (Tov-21-G) | Potency (Tov112D)

CC(=O)O[C@H]1C[C@@H](O)C(C)(C)C2C[C@@H](OC(C)=O)[C@]3(C)C(CC[C@@]4(C)[C@H](c5ccoc5)OC(=O)[C@H]5O[C@]543)[C@]21C (some centres undefined)
inactive: outcome (HACAT) inactive [at 17.4 µM] | Potency (C33A) | Potency (CAOV3) | outcome (CASKI) | Potency (Es-2) | Potency (HeLa) | Potency (Hek293T) | Potency (JEG-3) | Potency (OV90) | Potency (PA-1) | Potency (SKOV3) | Potency (Tov-21-G) | Potency (Tov112D)

CC(C)C1C(OC(=O)/C=C/c2ccccc2)CC2(C)OC2CCC2(C)OC2C1O (centres undefined)
inactive: outcome (HACAT) | Potency (C33A) | Potency (CAOV3) | outcome (CASKI) | Potency (Es-2) | Potency (HeLa) | Potency (Hek293T) | Potency (JEG-3) | Potency (OV90) | Potency (PA-1) | Potency (SKOV3) | Potency (Tov-21-G) | Potency (Tov112D)

N=C(N)c1ccc2nc(-c3cc(CC(=O)NC(CC(=O)O)C(=O)O)cc(-c4cc(S(N)(=O)=O)ccc4O)c3O)[nH]c2c1 (centres undefined)
inactive: outcome (HACAT) | Potency (C33A) | Potency (CAOV3) | outcome (CASKI) | Potency (Es-2) | Potency (HeLa) | Potency (Hek293T) | Potency (JEG-3) | Potency (OV90) | Potency (PA-1) | Potency (SKOV3) | Potency (Tov-21-G) | Potency (Tov112D)

CC(C)N(CCCNC(=O)Nc1ccc(C(C)(C)C)cc1)C[C@H]1O[C@@H](n2ccc3c(N)ncnc32)[C@H](O)[C@@H]1O
inactive: outcome (HACAT) | Potency (C33A) | Potency (CAOV3) | outcome (CASKI) | Potency (Es-2) | Potency (HeLa) | Potency (Hek293T) | Potency (JEG-3) | Potency (OV90) | Potency (PA-1) | Potency (SKOV3) | Potency (Tov-21-G) | Potency (Tov112D)

COc1cc(OC)cc(-c2ccc3c(-c4ccc(F)cc4)[nH]nc3n2)c1
inactive: outcome (HACAT) | Potency (C33A) | Potency (CAOV3) | outcome (CASKI) | Potency (Es-2) | Potency (HeLa) | Potency (Hek293T) | Potency (JEG-3) | Potency (OV90) | Potency (PA-1) | Potency (SKOV3) | Potency (Tov-21-G) | Potency (Tov112D)

N[C@@H](CC(=O)Nc1ccc(Oc2cc(F)c(F)cc2Br)cc1)C(=O)O
inactive: outcome (HACAT) | Potency (C33A) | Potency (CAOV3) | outcome (CASKI) | Potency (Es-2) | Potency (HeLa) | Potency (Hek293T) | Potency (JEG-3) | Potency (OV90) | Potency (PA-1) | Potency (SKOV3) | Potency (Tov-21-G) | Potency (Tov112D)
